{
  "source": "PubChem BioAssay (NCI)",
  "note": "Several values for one entry are separate records, joined by “and”; a condition that tells them apart may be missing. Equal values may be shown once. This is part of a sample that, as a whole, favours compounds with a hit. Of some 83,000 tested, about 20% had one in any assay.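 Each cell line was grown in a 96-well plate and treated with one concentration of compound for 48 hours. Values below 10 were considered active.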 Activity calls are given as the source filed them.",
  "data": [
    {"test_system": "HL-60(TB) leukemia", "test": "NCI-60 one-dose screen, 48 h (100 = growth as untreated, 0 = no growth, -100 = all killed)", "conditions": "10 µM unless noted", "values": [
      {"compound": "CC(=O)N1N=C(c2ccc(Nc3nc(Nc4ccc(Cl)cc4)nc(Nc4ccc(Cl)cc4)n3)cc2)CC1c1ccco1", "note": "(stereo not drawn)", "growth": "93.6% (inactive)"},
      {"compound": "C=C1c2c(C)nn(-c3ccc(OC)cc3)c2N(C)C23C[C@@H]1C1(C)c4c(C)nn(-c5ccc(OC)cc5)c4N(C)C(C)(C[C@H]12)C3", "note": "(stereo partly drawn)", "growth": "-2.21% (active)"},
      {"compound": "CCC1=C[C@@H]2C[C@]3(C(=O)OC)c4[nH]c5ccccc5c4CC[N@+](CC(=O)Nc4cc5c(cc4OC)N(C)[C@H]4[C@@](O)(C(=O)OC)[C@H](OC(C)=O)[C@]6(CC)C=CCN7CC[C@]54[C@@H]76)(C2)[C@H]13", "growth": "116% (inactive)"},
      {"compound": "NCCCOc1cc2ccccc2cc1C(=O)NCCCOc1cc2ccccc2cc1C(=O)Nc1ccc(Cl)cc1O", "growth": "-62% (active)"},
      {"compound": "CC(=O)[C@H]1CCC/C=C/[C@@H]2C[C@H](O)C[C@H]2[C@H](O)/C=C/C(=O)O1", "growth": "-54.4% (active)"},
      {"compound": "COC(=O)c1cc(C(=O)OC)cc([N+](=O)[O-])c1", "growth": "85.8% (inactive)"},
      {"compound": "COc1ccccc1/C=N\\N=C(N/N=C/c1ccccc1OC)N/N=C/c1ccccc1OC", "growth": "31.3% (inactive) and 41.7% (inactive)"},
      {"compound": "CNC(C)[C@H]1CCC2C3CCC4C[C@@H](N(C)C(=O)c5ccccc5)CC[C@]4(C)C3CC[C@@]21C", "note": "(stereo partly drawn)", "growth": "14.9% (inactive)"},
      {"compound": "COc1cc(/C=N/Nc2nc3c([nH]2)c(=O)n(C)c(=O)n3C)ccc1O", "growth": "90.7% (inactive) and 103% (inactive)"},
      {"compound": "O=C1CCC(N2C(=O)c3cccc(NCCOCCOCCNC(=O)c4cc5c(o4)C(=O)c4ccccc4C5=O)c3C2=O)C(=O)N1", "note": "(stereo not drawn)", "growth": "-9.95% (active)"},
      {"compound": "O=C(CSc1nnc2n1S(=O)(=O)c1ccccc1N2c1ccccc1)Nc1nc2ccc(F)cc2s1", "growth": "106% (inactive)"},
      {"compound": "O=[N+]([O-])c1ccc(NC2CCCCC2)nc1", "growth": "110% (inactive)"},
      {"compound": "Cn1c(-c2c(N)n(Cc3ccc(C(F)(F)F)cc3)c3nc(C#N)c(C#N)nc23)nc2ccccc21", "growth": "-54.6% (active)"},
      {"compound": "Cn1cc(-c2ccc3nc(-c4ccc(CC(=O)ONc5cc(C(C)(C)C)on5)cc4)cnc3c2)cn1", "growth": "29% (inactive)"},
      {"compound": "Clc1ccc2c(c1)c(-c1ccccc1)nc1nncn12", "growth": "112% (inactive)"},
      {"compound": "Cc1ccc(S(=O)(=O)Nc2ccc3cc([N+](=O)[O-])ccc3c2[N+](=O)[O-])cc1", "growth": "83.3% (inactive) and 31% (inactive)"},
      {"compound": "NC1=NCc2nc3ccccc3c(=O)n2C1", "growth": "90.9% (inactive)"},
      {"compound": "COc1ccc(-c2c(-c3nc4ccc(N5CCOCC5)cc4[nH]3)[nH]c(C)c2C(C)=O)cc1", "growth": "4.22% (active)"},
      {"compound": "CN(c1cc2ncc(=O)[nH]c2cc1NC(N)=NCc1ccc(Cl)cc1)C1CCCCC1", "growth": "52.9% (inactive)"},
      {"compound": "Nc1nc(N)c2cc(S(=O)(=O)c3ccccc3)ccc2n1", "growth": "23.2% (inactive) and 20.7% (inactive)"},
      {"compound": "Oc1c(Br)cc(Br)c2ccc(Cn3cc(-c4ccccc4C(F)(F)F)nn3)nc12", "growth": "0.588% (active)"},
      {"compound": "S=C(NCc1ccc2c(c1)OCO2)N1CCN(c2ncnc3c2oc2ccccc23)CC1", "growth": "19.7% (inactive)"},
      {"compound": "CC1=C(C#N)C(C)(C)C(C#N)=C(C)N1", "growth": "98.6% (inactive)"},
      {"compound": "Cc1ccc(/C=C/c2c(C(=O)/C=C/c3ccc(C(F)(F)F)cc3)c(C)nc3ccccc23)cc1", "growth": "-41.3% (active)"},
      {"compound": "CCN(CC)c1ccc2c(cc1=O)[C@@H](NC(C)=O)CCc1cc(OC)c(OC)c(OC)c1-2", "growth": "-56.8% (active)"},
      {"compound": "N#Cc1c(NC(=O)c2ccco2)[n+]([O-])c2ccccc2[n+]1[O-]", "growth": "81.4% (inactive)"},
      {"compound": "N=C(N)c1ccc(-c2ccc(-c3ccccc3)o2)nc1", "growth": "54.1% (inactive)"},
      {"compound": "N#Cc1c(-c2ccccc2)cc(-c2ccccc2)n(CCCCCC(=O)Nc2ccccc2N)c1=O", "growth": "2.68% (active)"},
      {"compound": "CN(C)c1ccc(/C=C\\C(=O)c2ccccc2)cc1", "growth": "76.6% (inactive) and 81.7% (inactive) and 75.5% (inactive)"},
      {"compound": "Nc1ccccc1NC(=O)c1ccc(CCCC(=O)Nc2ccc(C3CC3N)cc2)cc1", "note": "(stereo not drawn)", "growth": "24.6% (inactive)"},
      {"compound": "COc1cc2c(Nc3ccc(Cl)c(Cl)c3F)ncnc2cc1OCC1C[C@@H]2CN(C)C[C@@H]2C1", "note": "(stereo partly drawn)", "growth": "-53.2% (active) and 41.1% (inactive)"},
      {"compound": "Cc1ccc2nc(-c3c(N)n[nH]c3CCCO)[nH]c(=O)c2c1", "growth": "108% (inactive)"},
      {"compound": "COc1cc(-c2nc(/C=C3/C(=O)Nc4ccccc43)c3ccccn23)cc(OC)c1OC", "growth": "89.6% (inactive)"}
    ]}
  ]
}
